# Screening data from PubChem BioAssay.
# HT1080NT lethal = kills 2HG-producing HT-1080-NT fibrosarcoma cells | Potency, µM (top dose mostly 46.1 µM), actives largely listed as cytotoxic | 360,000 compounds, 1.6% hits | HT-1080-NT fibrosarcoma viability, CellTiter-Glo ATP luminescence, 48 h;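 note: NT is the 2HG producing partner of a matched IDH1 knockdown line; nearly all actives have a fitted effect of over 55% in size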
#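 A 48-hour cytotoxicity screen used HT-1080-NT cells plated 2 hours before compound delivery. ATP-based CellTiter-Glo luminescence measured viability, normalized to DMSO and no-cell controls.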
# TDP1 cell CPT = growth inhibition of DT40 Tdp1-/-;hTDP1 cells with camptothecin (screen for TDP1 inhibitors). chicken DT40 Tdp1-/-;hTDP1 cells + 20 nM CPT, ATP luminescence, 48 h. 420,000 compounds, 12% hits. Potency, µM (highest dose often 46.2 µM), usual class: inhibitors. AID 686979; note: nearly all actives have a fitted effect of over 55% in size
#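 Cell growth measured by CellTiter-Glo luminescence after a minimum 48 h, 37 C compound exposure with 20 nM CPT in Tdp1-knockout DT40 cells stably expressing hTDP1, seeded 400/well; qHTS titration format.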
# TDP1 cell noCPT = qHTS for Inhibitors of human tyrosyl-DNA phosphodiesterase 1 (TDP1): qHTS in cells in absence of CPT. DT40 Tdp1-/- hTDP1 cells, no CPT, ATP luminescence, 48 h. Potency, µM (top dose mostly 46.2 µM), hits mostly inhibitors. 420,000 compounds, 15% hits; note: nearly all actives have a fitted effect of over 55% in size
#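 A cellular qHTS used chicken DT40 cells lacking endogenous Tdp1 but carrying stably transfected human TDP1. Compounds were applied without camptothecin, and cell growth kinetics were judged by ATP-dependent luminescence after ≥48 hr.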
# IL-1B inflam inh = inhibitors of inflammasome signaling (IL-1 beta secretion). activity change, % at 57.5 µM. AID 743279. THP-1 LPS/ATP IL-1B secretion, AlphaLISA, 16 h; hits give low values. 360,000 compounds, 4.7% hits; in the data active = activity change below about -50%; inconclusive = mostly about -30% to -49%
#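 Secreted IL-1B measured by AlphaLISA bead assay after 16 h compound exposure of THP-1 cells; compounds (final up to 57.5 uM) added 1 h before LPS (250 ng/mL) and ATP (1.25 mM) stimulation; lower signal means less secretion.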
# HT1080 IDH1KD tx = toxicity to HT-1080 IDH1 knockdown cells (counter line) | Potency, µM (top dose mostly 46.1 µM), most hits filed as cytotoxic | HT-1080 IDH1 knockdown viability, ATP luminescence, 48 h | AID 686971 | 360,000 compounds, 2% hits
#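 HT-1080-IDH1KD cells (IDH1 knocked down), 750/well in RPMI with 5% FBS, treated with compound 48 h at 37 degrees C. Viability by CellTiter-Glo luminescence, normalised to DMSO and no-cell wells; concentration-response curves classed.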
# A number is an active result; 0 = inactive; ? = inconclusive; - = not tested or not shown; [ ] = another dose, or the depositor's remark. Sampled rows, rich in hits. Any-hit rate of the full collection: about 19%. Unless noted, calls come from the whole dose curve; as a rule, active = well fitted curve in the direction sought with a large enough effect; inconclusive = small, poorly fitted or top-dose-only effect, or another doubt; inactive = no such curve, though single readings can be large; an effect the other way counts as inactive or inconclusive.
SMILES,HT1080NT lethal,TDP1 cell CPT,TDP1 cell noCPT,IL-1B inflam inh,HT1080 IDH1KD tx
[O-]/C(=C(\C(=S)Nc1ccc(SC(F)F)cc1)[n+]1ccccc1)c1ccc(Cl)cc1Cl,0,10.3µM,10.3µM,-68.9,0
Cc1ccc(C(=O)NC(=S)NNC(=O)c2ccccc2)cc1,0,?,?,0,0
CCCC(=O)Nc1ccc2nc(SCCOc3ccccc3)sc2c1,-,0,?,-,-
COc1ccc2c(c1)c(=O)c(C(=O)c1ccc(F)cc1)cn2CC(=O)Nc1ccc2c(c1)OCO2,-,0,?,-,-
O=C(CNCc1ccc(F)cc1)Nc1ccccc1[N+](=O)[O-],0,0,0,0,0
CCCC(=O)N(Cc1cc(=O)[nH]c2ccccc12)c1ccc(OC)cc1,0,0,0,0,0
CN1C(=O)Cc2cc(S(=O)(=O)CCC(=O)Nc3ccccc3)ccc21,-,0,0,-,-
Cc1c(O)c(=O)ccn1Cc1ccccc1,0,23µM,18µM,0,0
COC(=O)c1ccc(NC(=O)CCc2c(C)nc3c(c(C)nn3C(C)(C)C)c2C)cc1,-,?,18µM,-,-
Cc1ccc(CNc2ccc3c(c2)ncn3C(C)C)cc1,0,12µM,13µM,?,0
COc1cc(-c2nc3ccccn3c2NCC2CCCO2)ccc1O (stereo unspecified),0,?,?,0,0
CNC(=O)COc1ccc(NC(=O)CCn2nc(-c3ccc(C)cc3)c3ccccc3c2=O)cc1,-,?,21µM,-,-
O=C1/C(=C\c2ccco2)SC(=S)N1c1ccccc1,0,0,?,0,0
Cc1cc(NC(=O)NC(=O)c2ccccc2NC(=O)CN(C)C)ccc1Oc1ncc(Br)cn1,?,3.7µM,4.1µM,0,?
C(=Nc1cnc2ccccc2c1)c1ccnc2ccccc12,-,2.8µM,2.8µM,-,-
COc1cc(OC)c(C(=O)Oc2ccc3c(c2)OCO3)cc1OC,0,0,0,0,0
CCOC(=O)CSc1c(-c2ccc(Cl)cc2)[nH]c2ccccc12,?,?,?,0,0
Cc1noc(C)c1CN(C(=S)NC1CC2CCC1C2)c1ccccc1 (stereo unspecified),0,?,23.1µM,?,0
CCOC(=O)c1c(NC(=O)CN(C)C)sc(C(=O)N(CC)CC)c1C,0,0,0,0,0
O=C(CN(Cc1ccccc1)S(=O)(=O)c1ccc(F)cc1)NCc1cccnc1,0,0,0,0,0
Cc1cc(OCCCn2ccnc2)cc(C(C)C)c1,0,0,0,0,0
COc1cc(OC)c(N(C)S(=O)(=O)c2cccc(C(=O)OCC(=O)N(C)C3CCCCC3)c2)cc1Cl,0,?,?,0,0
CCCCCn1c(CN2CCN(c3cc(Cl)ccc3C)CC2)nc2c1c(=O)[nH]c(=O)n2C,0,14.1µM,12.6µM,?,0
O=C(Cc1csc(Nc2nc(=S)[nH]c3ccccc23)n1)NCc1cccc(Cl)c1,0,?,18.4µM,0,?
COc1ccc(CCNC(=O)C2CCN(c3nc4ccccc4nc3C(F)(F)F)CC2)c(OC)c1,-,0,?,-,-
SMILES,HT1080NT lethal,TDP1 cell CPT,TDP1 cell noCPT,IL-1B inflam inh,HT1080 IDH1KD tx
CC(C)(C)NC(=O)CN(C(=O)C(=O)Nc1ccc2c(c1)OCCO2)N1CCOCC1,0,0,0,0,0
CC1(C(=O)Nc2ccc3c(c2)OCCO3)CCN1C(=O)C/C=C/c1ccccc1 (stereo unspecified),0,29.1µM,?,0,0
Cc1c(C(=O)NCCC2=CCCCC2)oc2ccc(S(=O)(=O)N3CCOCC3)cc12,0,?,21µM,?,0
N#C/C(=N\Nc1ccc([N+](=O)[O-])cc1)C(N)=S,?,?,23µM,-66,13µM
Cc1occc1C(=O)N/N=C/c1ccc(Cl)c([N+](=O)[O-])c1,0,?,?,-72,0
CCOc1ccc(S(=O)(=O)Nc2nc3ccccc3nc2Cl)cc1,0,?,21µM,0,0
Cc1cc([N+](=O)[O-])ccc1NCc1ccc2ccccc2c1,0,?,18.4µM,0,0
CC(=O)Nc1ccc(NC2=C(Cl)C(=O)c3ccccc3C2=O)cc1,4.6µM,?,?,-98,2.9µM
O=C(Nc1ccc(Cl)c(Cl)c1)Nc1ccc(N2CCCC2)c(S(=O)(=O)Nc2ccccc2Cl)c1,?,3.26µM,4.11µM,-52.4,13µM
CCC(Sc1ncnc2sc3c(c12)CCCC3)C(=O)OC(C)C (stereo unspecified),-,18µM,?,-,-
CN(Cc1ccc(Cl)s1)C(=O)CN1C(=O)N(C)C2(CCCCC2)C1=O,0,?,0,0,0
CCNC(=S)NNC(=O)c1ccc(OC)cc1,0,0,0,0,0
CCc1nc2c(OCc3ccccc3C)cccn2c1N(C)C(=O)c1ccco1,0,?,?,0,0
Cc1ncc2c(c1CNC(=O)c1ccsc1)CCN(C(=O)c1c(F)cccc1Cl)C2,-,0[9.04 µM],0,-,-
COc1c(C)cc(C(=O)C2CCCN(S(=O)(=O)N(C)C)C2)cc1C (stereo unspecified),0,?,13µM,0,0
CN1CCN(S(=O)(=O)c2cccc(C(=O)N3CCN(c4ccccc4F)CC3)c2)CC1,0,0,0,0,0
Cc1cc2c(cc1C)N(C(=O)CCl)CCN2C(=O)CCl,?,0.46µM,0.58µM,-100,?
Cc1ccc(NC(=O)c2ccc3c(c2)S(=O)(=O)c2ccccc2C3=O)cc1S(=O)(=O)N1CCOCC1,0,0,0,0,0
CCC(=O)N1CCc2cc(Br)cc(S(=O)(=O)N3CCCC(C(=O)N(C)c4ccc(Br)cc4)C3)c21 (stereo unspecified),-,18µM,?,-,-
CSc1nc(-c2ccccc2)c2cc(Cl)ccc2n1,0,0,?,0,0
CCCCN(CCCC)c1ccc(Cn2ccc3ccccc32)cc1,-,7.9µM,8.9µM,-,-
CCOC(=O)C1=C(N)N(c2ccccc2)C(=O)C1,0,7.3µM,16µM,0,0
COc1ccc(Cl)cc1-c1n[nH]c(=S)n1C,0,0,0,0,0
CN(C)c1nc(Nc2ccc(F)cc2)nc(Oc2ccc(F)cc2)n1,0,?,?,0,0
Cc1ccc(C)c(S(=O)(=O)N2CCN(C(=O)Cc3sc(C)nc3-c3ccc(F)cc3)CC2)c1,0,?,?,0,0
SMILES,HT1080NT lethal,TDP1 cell CPT,TDP1 cell noCPT,IL-1B inflam inh,HT1080 IDH1KD tx
CCc1ccccc1Nc1nc2ccccc2n1CC,0,0,?,0,0
CC(C(=O)OCC(=O)c1ccc([N+](=O)[O-])cc1)N1C(=O)C2C3CCC(C3)C2C1=O (stereo unspecified),0,16.4µM,?,0,0
COc1cc(OC)c2ccc(=O)oc2c1C(CCN1CCN(c2ccccc2)CC1)c1ccc(N(C)C)cc1 (stereo unspecified),0,15µM,?,0,0
O=c1c2cnn(-c3ccccc3)c2nc(-c2ccco2)n1-c1ccccc1,0,?,21µM,-55,0
S=C(c1ccccc1)N1CCCc2ccccc21,0,0,0,0,0
O=C(Nc1ccc2nc(SCC(=O)N3CCCC3)sc2c1)c1cccc(Br)c1,-,?,16.4µM,-,-
